HIF-2a block: blocks HIF-2a reporter activity. 786-0 RCC cells HIF-2a reporter, luciferase luminescence, overnight. inhibition, % at 18.8 µM. 0.72% of 360,000 active. AID 624352;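 active = inhibition of the luminescence signal of 40% or more relative to plate controls, in a single-dose primary screen at 18.75 µM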
Peg3 prom inh-1: reduces Peg3 promoter-driven luciferase expression in HeLa; HeLa PEG-Prom luciferase reporter, luminescence, overnight; inhibition, % at 20 µM; 1.7% of 360,000 active; AID 588405;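 active = inhibition of at least 50% at 20 µM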
CF NFkB inh: cystic fibrosis NF-kB activation inhibition. KKLEB NF-kB-GFP reporter, PAF-induced, GFP fluorescence overnight. inhibition, % at 5 µM. 0.86% of 360,000 active. AID 588850;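 active = at least 50% inhibition at 5 µM, scaled per plate between neutral and stimulator controls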;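 also: PAF is a Pseudomonas aeruginosa culture filtrate used as stimulus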
KKLEB tox: counter-screen for CF NF-kB inhibitors: cytotoxicity; 0.36% of 360,000 active; AID 602141; activity change (cytotoxicity), % at 5 µM; KKLEB CF airway cells viability, ATPlite luminescence, overnight; stronger effect = lower value; cells stimulated with P. aeruginosa culture filtrate;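 active = corrected activity change at or below -50% at 5 µM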
Shn3 3UTR inh: inhibitors of Schnurri-3 3'UTR reporter in osteoblasts | Clone20 osteoblast Shn3 3'UTR firefly luciferase, 24 h | inhibition, % at 12.5 µM | 0.52% of 360,000 active | AID 588674;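 active = mean inhibition of at least 75% with every replicate also reaching 75%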
Peg3 prom inh-2: confirmation of Peg3 promoter inhibitors. shares compounds with Peg3 prom inh-1. HeLa PEG-Prom luciferase reporter, luminescence, overnight. inhibition, % at 20 µM. 84% of 1,300 active. AID 602417;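 active = at 20 µM dose, 40% or more inhibition averaged across four replicates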
CF NFkB inh conf: CF NF-kB inhibition confirmation, single concentration; shares compounds with CF NFkB inh; KKLEB CF airway cells, PAF-induced NF-kB-GFP fluorescence, overnight; inhibition, % at 5 µM; 64% of 1,300 active; AID 602472; in the data active = inhibition above about 40%;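 also: stimulus PAF is a Pseudomonas aeruginosa filtrate and not platelet activating factor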
Mdm2-MdmX confirm: confirmation of inhibitors of human Mdm2/MdmX interaction, set 2; shares compounds with HIF-2a block; SaOS-2 split-luciferase Mdm2/MdmX complementation, luminescence; inhibition, % at 8 µM; 99% of 740 active; AID 504601;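 active = mean inhibition of the luminescence signal across two replicates at or above 26 percent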
Target sequence (O15151 whole entry, looked up): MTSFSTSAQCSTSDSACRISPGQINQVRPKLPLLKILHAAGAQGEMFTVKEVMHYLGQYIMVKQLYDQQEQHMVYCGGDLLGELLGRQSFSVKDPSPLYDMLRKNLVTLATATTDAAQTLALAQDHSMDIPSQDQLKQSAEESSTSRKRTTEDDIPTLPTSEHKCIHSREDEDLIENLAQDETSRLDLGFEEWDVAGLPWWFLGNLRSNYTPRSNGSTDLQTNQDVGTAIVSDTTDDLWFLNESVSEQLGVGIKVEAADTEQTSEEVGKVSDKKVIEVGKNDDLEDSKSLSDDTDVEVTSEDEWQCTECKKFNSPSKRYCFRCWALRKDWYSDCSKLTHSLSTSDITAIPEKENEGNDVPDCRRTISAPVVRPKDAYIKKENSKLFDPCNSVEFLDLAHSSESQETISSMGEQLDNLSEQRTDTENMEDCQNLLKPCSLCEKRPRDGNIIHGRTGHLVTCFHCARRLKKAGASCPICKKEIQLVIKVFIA
Target sequence (Q00987 whole entry, looked up): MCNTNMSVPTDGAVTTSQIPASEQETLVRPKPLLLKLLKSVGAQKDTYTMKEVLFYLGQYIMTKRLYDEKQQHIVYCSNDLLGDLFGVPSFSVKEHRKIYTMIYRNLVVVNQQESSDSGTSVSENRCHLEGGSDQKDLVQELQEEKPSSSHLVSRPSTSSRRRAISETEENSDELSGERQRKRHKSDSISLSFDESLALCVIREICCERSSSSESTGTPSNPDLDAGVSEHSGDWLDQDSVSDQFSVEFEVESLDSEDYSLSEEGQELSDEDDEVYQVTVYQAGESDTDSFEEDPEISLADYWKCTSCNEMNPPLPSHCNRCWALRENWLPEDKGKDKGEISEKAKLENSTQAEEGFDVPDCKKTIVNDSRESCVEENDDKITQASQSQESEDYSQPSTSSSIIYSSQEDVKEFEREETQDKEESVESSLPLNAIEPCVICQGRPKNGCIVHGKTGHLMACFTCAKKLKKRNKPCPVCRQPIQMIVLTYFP
HIF-2a conf: HIF-2a inhibition, single concentration confirmation | shares compounds with HIF-2a block | 786-0 RCC cells, HIF-2a luciferase reporter luminescence, overnight | inhibition, % at 18.8 µM | 56% of 1,800 active;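 active = mean inhibition across four replicates of at least 40 percent at the single tested concentration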
HIF-1a counter: inhibits HIF-1a reporter, a counter-screen for HIF-2a inhibitors; AID 651589; 72% of 1,800 active; inhibition, % at 18.8 µM; shares compounds with HIF-2a block; MiaPaCa-2 HIF-1a luciferase reporter, desferoxamine, overnight;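 active = mean inhibition of the reporter signal across four replicates at the single tested dose of 50% or more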
Large screens that a line does not name were inactive (follow-up assays come after a bar, where shown). Rows were chosen to be rich in hits. Some 2.6% of all compounds tested hit in one or more screens of this group.

Cc1cc(C(=O)C(C)Sc2cccc[n+]2[O-])c(C)n1-c1ccc(Cl)cc1 (stereo unspecified)	none
COc1cc(CC(=O)N2CCc3ccccc32)cc(OC)c1OC	none
COc1cc2c(C(=O)N3CCN(C)CC3)c(C)n(-c3ccccc3)c2cc1Br	none
COc1ccc(Br)cc1/C=C(\C(=O)O)c1ccc(S(=O)(=O)N2CCCCC2)s1	none
COC(=O)c1nn(-c2ccc3c(c2)CCN3C(C)=O)cc1O	HIF-2a block 78, Peg3 prom inh-1 90 | Peg3 prom inh-2 84 | HIF-2a conf inactive | HIF-1a counter inactive
Cc1cc2cc(CCNC(=O)C(=O)c3c[nH]c4ccccc34)c(=O)[nH]c2cc1C	Peg3 prom inh-1 59, CF NFkB inh 59 | Peg3 prom inh-2 59 | CF NFkB inh conf 52
CN(C)c1ccc(C(C(=O)NCc2ccccc2)N(Cc2ccco2)C(=O)c2snc(C(N)=O)c2N)cc1 (stereo unspecified)	Peg3 prom inh-1 61, CF NFkB inh 99 | Peg3 prom inh-2 45 | CF NFkB inh conf 89
C(=N\Nc1ccc2ccccc2n1)/c1ccc2c(c1)OCCO2	HIF-2a block 71, Peg3 prom inh-1 79 | Peg3 prom inh-2 77 | HIF-2a conf 91 | HIF-1a counter 100
COc1ccc(-n2nc(C(C)=O)c(=O)[nH]c2=O)cc1	none
COc1ccc2[nH]cc(C(=O)CCl)c2c1	Peg3 prom inh-1 106.7, CF NFkB inh 81.6 | Peg3 prom inh-2 97.5 | CF NFkB inh conf 113.1 | Mdm2-MdmX confirm 102.5
CS(=O)(=O)c1ccc2nc(NC(=O)CCS(=O)(=O)c3ccccc3)sc2c1	Peg3 prom inh-1 71, CF NFkB inh 75 | Peg3 prom inh-2 47 | CF NFkB inh conf 64
CC(=O)c1ccc(OCc2cc(C(=O)N3CCN(c4ccccc4)CC3C)no2)cc1 (stereo unspecified)	none
S=C(c1cn(CCOc2ccccc2)c2ccccc12)N1CCCC1	none
COc1cccc(CNC(=O)C2CCCN(c3cnccn3)C2)c1 (stereo unspecified)	none
COc1ccc(C#Cc2c(-c3ccc(OC)cc3)oc3ccc(-c4ccc(OC)cc4)cc23)cc1	none
Cc1c(Cl)cccc1N=C1SCCN1C(=O)CN1C(=O)NC2(CCCC2)C1=O	CF NFkB inh 53 | CF NFkB inh conf 40
CNC(=O)c1[nH]cnc1C(=O)Nc1ccccc1	none
Cc1cnc(NC(=O)C2CC(=O)N(c3cccc(Cl)c3)C2)s1 (stereo unspecified)	Peg3 prom inh-1 107, CF NFkB inh 78 | Peg3 prom inh-2 94 | CF NFkB inh conf 86
Cc1ncc(CN2CCN(CCC(C)C)C(CCO)C2)s1 (stereo unspecified)	none
O=S(=O)(c1ccc(F)cc1)N1CCN(Cc2ccccn2)CC1	none
Cc1cccc(C)c1NS(=O)(=O)c1ccc(NC(=O)c2ccc(Cl)c([N+](=O)[O-])c2)cc1	HIF-2a block 91, Peg3 prom inh-1 106 | Peg3 prom inh-2 98 | Mdm2-MdmX confirm 102 | HIF-2a conf inactive | HIF-1a counter 108
O=S1(=O)CCO[C@H]2Cc3ccccc3[C@H]2N1Cc1ccccc1Br	none
COc1ccc2[nH]c(=O)cc(C(=O)O)c2c1	none
CCCc1nc2oc3c(NCCCN(C)C)ncnc3c2c2c1CCCC2	Peg3 prom inh-1 92.4 | Peg3 prom inh-2 93.4 | Mdm2-MdmX confirm 100.7
CCOc1ccc(NC(=O)c2ccccn2)cc1	HIF-2a block 56, Peg3 prom inh-1 67 | Peg3 prom inh-2 46 | HIF-2a conf 70 | HIF-1a counter 71
O=C(N=Nc1c(O)[nH]c2ccc(Br)cc12)c1ccco1	none

Source: PubChem BioAssay (several laboratories)
